Screening data as filed in PubChem BioAssay.
HT1080 IDH1KD tx – kills HT-1080 cells with IDH1 knockdown; Potency, µM (titrated, usually from 46.1 µM), actives largely listed as cytotoxic; actives 2% (n = 360,000); HT-1080 IDH1 knockdown viability, ATP luminescence, 48 h; AID 686971
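Assay cells: HT-1080 with IDH1 knockdown, 750 per well, RPMI/5% FBS. Exposure: 48 h at 37 °C following 2 h pre-incubation. Read: CellTiter-Glo luminescence; fitted concentration-response, curve class assigned.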
IL1B secr inh – inflammasome signaling inhibition, IL-1 beta readout; activity change, % at 57.5 µM; THP-1 LPS/ATP IL-1B secretion, AlphaLISA, 16 h; hits give low values; actives 4.7% (n = 360,000); AID 743279; in the data active = activity change below about -50%; inconclusive = mostly about -30% to -49%
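Secreted IL-1B measured by AlphaLISA bead assay after 16 h compound exposure of THP-1 cells; compounds (final up to 57.5 uM) added 1 h before LPS (250 ng/mL) and ATP (1.25 mM) stimulation; lower signal means less secretion.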
DT40 TDP1 no CPT – qHTS for Inhibitors of human tyrosyl-DNA phosphodiesterase 1 (TDP1): qHTS in cells in absence of CPT. DT40 Tdp1-/- hTDP1 cells, no CPT, ATP luminescence, 48 h. actives 15% (n = 420,000). AID 686978, 2013. Potency, µM (top dose mostly 46.2 µM), hits mostly inhibitors; also: nearly all actives have a fitted effect of over 55% in size
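Chicken DT40 Tdp1-/- cells stably complemented with human TDP1 were seeded at 400 cells/well with DMSO in place of 20 nM camptothecin. After compound pinning, cells grew at least 48 hr at 37 °C; viability read by CellTiter-Glo luminescence.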
uPA generation – cell surface uPA generation inhibition; AID 540303; cell surface uPA generation assay, qHTS; actives 0.31% (n = 330,000); Potency, µM (top dose mostly 38.3 µM), usual class: inhibitors; active = well fitted inhibition curve with a large enough effect; inconclusive = small, poorly fitted or top-dose-only effect; inactive = no such curve, though single readings can be large or run the other way; tested in mouse RAW 264.7 cells; also: nearly all actives have a fitted effect of over 55% in size
HT1080NT lethal – kills 2HG-producing HT-1080-NT fibrosarcoma cells. actives 1.6% (n = 360,000). Potency, µM (doses to about 46.1 µM), hits mostly cytotoxic. AID 686970. HT-1080-NT fibrosarcoma viability, CellTiter-Glo ATP luminescence, 48 h;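 also: NT is the 2HG producing partner of a matched IDH1 knockdown line; nearly all actives have a fitted effect of over 55% in size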
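Viability by CellTiter-Glo luminescence after 48 h compound exposure at 37C of HT-1080-NT cells (750/well, RPMI, 5% FBS). % activity scaled between DMSO wells and medium-only wells, then curve-fitted and categorized by curve class.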
TDP1 cell CPT – growth inhibition of DT40 Tdp1-/-;hTDP1 cells with camptothecin (screen for TDP1 inhibitors); chicken DT40 Tdp1-/-;hTDP1 cells + 20 nM CPT, ATP luminescence, 48 h; Potency, µM (doses to about 46.2 µM), hits mostly inhibitors; actives 12% (n = 420,000); AID 686979; also: nearly all actives have a fitted effect of over 55% in size
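Chicken DT40 Tdp1-/- cells complemented with human TDP1, 400 cells/well, exposed to compounds plus 20 nM camptothecin for at least 48 h at 37 C; viability read as ATP content by CellTiter-Glo luminescence.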
A number is an active result; n = inactive; u = inconclusive; x = not tested or not shown; [ ] = dose if it differs, or a comment. This is a sample that favours compounds with a hit; in the whole collection about 19% have one here. Unless noted, calls follow the shape of the dose curve; as a rule, active = well fitted curve in the direction sought with a large enough effect; inconclusive = small, poorly fitted or top-dose-only effect, or another doubt; inactive = no such curve, though single readings can be large; an effect the other way counts as inactive or inconclusive.

SMILES	HT1080 IDH1KD tx	IL1B secr inh	DT40 TDP1 no CPT	uPA generation	HT1080NT lethal	TDP1 cell CPT
CCN(CC)c1nc(OCCNC(=O)Nc2ccccc2)nc(N(CC)CC)n1	18.4µM	-63.4	u	n	20.6µM	u
O=C(CN1CCCCC1)N1CCCc2c1c(=O)oc1ccc(OCc3ccccc3)cc21	u	n	u	n	n	u
COCCN(Cc1nnc(-c2cccs2)o1)C(=O)CN1C(=O)NC2(CCCCC2)C1=O	n	n	u	n	n	n
CS(=O)(=O)N1N=C(c2ccco2)CC1c1ccccc1Cl (stereo not given)	n	n	n	n	n	n
O=C(Nc1ccccc1)N1CC2(CCN(C(=O)c3cc(C(F)(F)F)cc(C(F)(F)F)c3)CC2)C1	x	x	n	x	x	n
O=C(NN=Cc1cc(Cl)ccc1[N+](=O)[O-])c1ccco1	n	n	n	n	n	n
COc1cc(C2C(C#N)=C(N)Oc3c2ccc2ccccc32)ccc1OCC(=O)Nc1cccc(C)c1 (stereo not given)	n	n	16µM	n	n	u
Cc1ccccc1N1CCN(C2CCCN(C(=O)c3cn4cccc(C)c4n3)C2)CC1 (stereo not given)	n	n	8.2µM	n	n	23.1µM
CCC(=O)N1CCC1(C)C(=O)Nc1ccccc1 (stereo not given)	n	n	n	x	n	n
CCOC(=O)c1cc(-c2ccc(F)cc2)n(CCC(=O)NCc2ccc(C)cc2)c1C	x	x	21µM	x	x	u
CCc1nc(SCC(=O)NCCc2ccccc2)c2oc3ccccc3c2n1	n	n	u	n	n	21µM
COc1ccccc1N1CCN(C(=O)C2CCN(S(=O)(=O)c3ccccc3F)CC2)CC1	n	n	23µM	n	n	u
CCCN(C(=O)C1CCN(S(=O)(=O)c2ccc(OC)c(OC)c2)CC1)C1CCS(=O)(=O)C1 (stereo not given)	n	n	n	n	n	n
Cc1ccc2c(C(=O)CNc3nccs3)c(C)[nH]c2c1	x	x	u	x	x	n
CN(C(=O)CSc1nc2ccc(Cl)cc2[nH]1)C1CCS(=O)(=O)C1 (stereo not given)	n	n	n	n	n	n
COc1ccc2nnc(-c3ccccc3)n2n1	n	n	n	n	n	n
O=C(C1=NNCC1c1ccccc1)C1OC1c1ccccc1 (stereo not given)	n	-89	u	n	n	n
CCc1nc2c(OCc3ccc(C(F)(F)F)cc3)cccn2c1N(C=O)Cc1ccc(OC)cc1	u	-72	16µM	x	u	21µM
Cc1ccc(-n2cc(CN(C)Cc3ncc[nH]3)c(-c3cccc(C)c3)n2)cc1	18.4µM	-81.4	23.1µM	n	18.4µM	u
COc1cc2cc(C(=O)N3CCc4ccccc4C3)[nH]c2cc1OC	n	n	n	n	n	n
O=C(NCCc1ccc(Cl)cc1)C1CCN(c2ncccn2)CC1	n	n	n	n	n	n
CC(NC(=O)CN1C(=O)NC(Cc2ccccc2)(Cc2ccccc2)C1=O)C12CC3CC(CC(C3)C1)C2 (stereo not given)	u	n	u	n	21µM	u
CCN(CC(=O)Nc1ccc(NC(C)=O)cc1)C(=O)c1ccc(Sc2nncn2C)c([N+](=O)[O-])c1	n	n	n	x	n	n
CC(=O)Oc1ccc(C2(c3ccc(OC(C)=O)cc3)Oc3ccccc3NC2=O)cc1	x	x	18.8µM	x	x	u
CCSc1nnc(Cn2c(=O)sc3ccccc32)n1C	n	n	n	n	n	13µM
SMILES	HT1080 IDH1KD tx	IL1B secr inh	DT40 TDP1 no CPT	uPA generation	HT1080NT lethal	TDP1 cell CPT
Cc1c(C(=O)OCC2CCCO2)[nH]c2c1C(=O)CC(c1ccco1)C2 (stereo not given)	2.9µM	n	3.7µM	n	u	3.7µM
CC(NCC1(N2CCOCC2)CCCCC1)C(=O)N1CCc2ccccc21 (stereo not given)	n	n	u	n	n	n
Cc1nn(C)cc1[C@@H]1C[C@H]2CN(Cc3cccc(Cl)c3)C(=O)[C@]23CCCN13	n	n	u	n	n	n
CN(C)c1ccc(/C=C/c2ccnc3cc(Cl)ccc23)cc1	x	x	11.2µM	x	x	u
O=C(CCCN1C(=O)/C(=C/c2cccs2)SC1=S)Nc1cccc(O)c1	16µM	-94	16µM	n	u	21µM
CN(C)c1ccc(C(=O)C(=O)c2ccccc2)cc1	n	n	n	n	n	n
Cc1cccc(CN2CCCC(C(=O)c3ccc4c5c(cccc35)CC4)C2)n1 (stereo not given)	u	n	13µM	n	u	16µM
Cc1cc(C)c(NC(=O)CSc2ccc(-c3ccccn3)nn2)c(C)c1	n	n	23µM	n	n	23µM
CC(S)C(=O)NCC(=O)O (stereo not given)	x	x	n	x	x	u
Cc1cc(C)nc(NC(=O)c2cccc(Br)c2)n1	n	n	u	n	n	n
Cc1cccc(C(=O)Nc2c(C#N)c(C)c(C)n2Cc2ccccc2)c1	n	n	16.4µM	n	n	u
O=C(NCc1ccncc1)C1Cc2c(-c3ccc(Cl)cc3)ccnc2O1 (stereo not given)	n	n	u	x	n	u
Cc1cnc(C(=O)N2CCCC(N3CCN(c4ccccc4C)CC3)C2)cn1 (stereo not given)	n	n	u	n	n	18.4µM
Cc1ccc(Cn2c(CN3CCC(C(=O)O)CC3)cc3ccccc32)cc1	x	x	n	x	x	n
Cc1ccc(-n2c(SCC(N)=O)nc3c([nH]c4ccccc43)c2=O)cc1	n	n	25.9µM	n	n	14.6µM
COc1cc2c(cc1OC)[C@@H](c1ccccc1)CN(C)CC2	x	x	15µM	x	x	n
COc1ccc(-c2c(-c3ccsc3)oc3c2C(O)CCC3)cn1 (stereo not given)	n	n	n	x	n	n
OCCOCCN1CCN(C(c2ccccc2)c2ccc(Cl)cc2)CC1 (stereo not given)	n	n	u	n	n	u
COc1ccc(OC)c(C2(O)CSC(=Nc3cccnc3)N2Cc2ccco2)c1 (stereo not given)	n	n	18.4µM	x	n	14.6µM
O=C(c1ccc(F)cc1F)N1CCCN(c2nc(-c3ccccc3)ns2)CC1	n	n	u	n	n	u
COc1ccc(CNC(=O)C2CCN(S(=O)(=O)Cc3ccccc3)CC2)cc1	x	x	n	x	x	u
CC(C)(C)N(Cc1ccccc1)C(=O)c1ccc(Cl)cc1[N+](=O)[O-]	n	n	u	n	n	n
Cc1ccc(CCNC(=O)CS(=O)Cc2nc(-c3cccs3)oc2C)cc1 (stereo not given)	n	n	u	n	n	u
CN(CC(=O)Nc1cccc(S(=O)(=O)N2CCOCC2)c1)CC(=O)Nc1ccc(Cl)c(C(F)(F)F)c1	n	n	7.3µM	u	n	15µM
COc1ccc(Cl)cc1C(=O)NC(=S)Nc1cc(-c2nc3ccccc3[nH]2)ccc1C	u	n	15µM	n	n	u
